This is an account of results in PubChem BioAssay AID488841 (Sanford-Burnham Center for Chemical Genomics, 2010).

Out of some 1,400 compounds screened, about 380 (27%) were called active. Some of the results follow. A number with no mark means an inactive call.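 The calls were made as follows: active = mean inhibition above 50% across duplicate retests at 10 µM; inactive = the rest.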

The nature of the assay: inhibition of NALP1/ASC/caspase-1 reporter signal in yeast, confirmation, NALP1 inhibitor project, S. cerevisiae, luminescence, single concentration (AID 488841).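 Also: plate controls were DMSO in galactose medium for no effect and cells in plain SD medium for full effect.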 To be noted: S. cerevisiae NALP1/ASC/Caspase-1 reporter, beta-gal luminescence; at 10 µM; stronger effect = higher value.
With `Cc1ccc(NC(=O)CSC2=Nc3ccccc3C3CC=NN23)c(C)c1` (stereo not drawn), the inhibition was 41.9%.
In the case of `COc1ccccc1OCCN1CSC(=S)N(C)C1` it was 47%; in that of `CCCSc1nnc(C(C)C)n1N`, 21.8%.
The figure for `CC(=O)OCC(=O)[C@H]1CC[C@H]2[C@@H]3CC=C4C[C@@H](O)CC[C@]4(C)[C@H]3CC[C@]12C` is 4.15%; for `Cc1ccc2nc(N(CCCN(C)C)C(=O)c3sc4ccccc4c3Cl)sc2c1` it is 53.6% (active); for `CN(C)c1ccc(N/C=C/C(=O)c2ccccc2)cc1` it is 35.4%.
Turning to `CCCCCCCCCCOC(=O)Cn1c(COc2ccc(Cl)cc2)[n+](C)c2ccccc21`, the inhibition was 34%.
`O=C(CCNC(=O)c1ccccc1Cl)Nc1ccc2c(c1)OCO2`: the inhibition is 22.9%.
In the case of `Cc1cc(C)cc(NS(=O)(=O)c2ccc(NC(=S)NC(=O)c3ccc(Br)o3)cc2)c1` it was 45.4%; in that of `COc1cc(C2Nc3ccccc3C(=O)N2c2ccccc2)ccc1O` (stereo not drawn), 27.3%; in that of `Nc1[nH]c(=O)ncc1F`, 43.8%.
The figure for `CC(C)(C)OC(=O)NCCCCCc1nnc(SCc2ccccc2)o1` is 56.6% (active); for `CC(C)(C)C(=O)NC1CCN(S(=O)(=O)c2ccc(C(F)(F)F)cc2)CC1` it is 18.1%; for `CCCCCCCCNC(C)C(O)c1ccc(SC(C)C)cc1` (stereo not drawn) it is 46.5%.
The figure for `CC(C)Oc1ccc(Cc2cnc(N)nc2N)cc1` is 9.95%; for `Oc1ccccc1C1N=C(c2ccccc2)NC(c2ccccc2)=N1` it is 16.1%.
On to `CCCCNCCOCCOc1ccccc1-c1ccccc1`, for which the inhibition was 44%.
The figure for `CC1=C(OC(=O)c2ccc(Br)cc2)C(C)(C)C(c2ccccc2)OC1=O` (stereo not drawn) is 24.7%; for `CCC(C)NC(=O)c1cc2cc3ccc(OC)cc3nc2s1` (stereo not drawn) it is 54.9% (active); for `CS(=O)(=O)N1N=C(c2ccco2)CC1c1ccc(Cl)cc1` (stereo not drawn) it is 19.9%.
For the molecule `Cc1cccc(C)c1OCCNC(=O)CCC(=O)c1ccccc1`, the inhibition was 33.9%.
The figure for `CCOC(=O)C(=CNNc1ccsc1C(=O)OC)C(=O)OCC` is 37.1%; for `CCCSc1ccc2nc(-c3ccccc3)cn2c1` it is 75.4% (active); for `O=C(CCSCc1cccc(Cl)c1)NCCc1ccccc1` it is 45.4%.
Regarding `COc1ccc(Nc2ccnc(Nc3ccc(OC)cc3)n2)cc1`, the inhibition was 55% (active).
Take `Cc1cccc2sc(N(CCCN(C)C)C(=O)c3sc4ccccc4c3Cl)nc12`: the inhibition was 35.9%.
The figure for `CCCNC(=O)c1cc2c3ccccc3n(C)c2s1` is 69.2% (active); for `C=CCCCCc1nc2ccccc2c(=O)n1N` it is 33%.
